“And” between values parts separate entries of the source, which are not always exact repeats. Equal values may be shown once. Results filed as inconclusive are left out. The source made the active and inactive calls.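 Rule for the calls, unless noted: active = compounds whose cell count with miR-34 switched on is under 0.7 times the count with it off; inactive = the rest.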
Assays:
[1] = liver-stage malaria parasite growth inhibition, primary screen, cell-based, HepG2, luciferase luminescence, HepG2 viability (AID 624349; in the data active = parasite load remaining mostly below about 12%, no sharp cut-off; inactive = mostly above about 10%;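 note: 100% = mean of DMSO negative control wells on the same plate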); conditions: P. berghei liver stage in HepG2, luciferase luminescence, concentration not given here; parasite load remaining: stronger effect = lower value; viability: measured here: HepG2 viability without parasites
[2] = sensitizers of A549 cells to miR-34 induction, primary screen, imaging, A549 dox-inducible miR-34, nuclei and caspase counts (AID 1347080); conditions: A549 miR-34 inducible, Hoechst nuclei count, 48 h
[3] = survival rescue of mitochondrial mutant cells in low glucose, primary screen, MELAS cybrids, Rieske KO mouse fibroblasts, CellTiter-Glo (AID 1508586;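 active = mean z-score across replicates of 1.96 or higher in either the MELAS or the Rieske mutant cell line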;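 note: z relative to plate mean and SD of compound and empty wells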)
[4] = mitochondrial permeability transition inhibitors (AID 1580; call rule not given here); conditions: isolated mitochondria, permeability transition inhibition
[5] = polyglutamine-triggered caspase-3 activation inhibitors, cell-based (AID 1583); conditions: polyglutamine-induced caspase-3 activation, cell assay; stronger effect = higher value;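 tested at 10 µM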
[6] = suppressors of polyQ aggregation in yeast, 75Q-TubU reporter (AID 1593); conditions: Yeast 75Q polyglutamine aggregation reporter
[7] = inhibitors of mitochondrial cytochrome c release, biochemical, purified mitochondria (AID 1603); conditions: stronger effect = lower value;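 note: mouse liver mitochondria challenged with calcium chloride; signal normalized to the plate average as 100%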
[8] = inhibitors of polyQ protein aggregation (AID 1604); conditions: polyglutamine-induced protein aggregation inhibition assay; stronger effect = higher value; tested at 2.5 µM
[9] = protection against mutant huntingtin cytotoxicity, PC12 cells, LDH release (AID 1610); conditions: PC12 mutant huntingtin toxicity, final LDH at 4 uM, stronger effect = lower value
[10] = enhancers of glutamate uptake in motor neurons, MN-1 cell line (AID 1612); conditions: MN-1 motor neuron cells, stronger effect = higher value;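 note: tested at 1 µM final; 0% = mean of DMSO vehicle wells on each plate; positive means more glutamate uptake than control and negative means less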
[11] = suppressors of polyglutamine aggregation in yeast, 75Q-TubH (AID 1616); conditions: S. cerevisiae 75Q-TubH polyglutamine aggregation suppression; stronger effect = higher value
[12] = hESC survival regulators, cell-based (AID 493140; call rule not given here;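 note: cells exposed to compounds for four days before counting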); conditions: human embryonic stem cell survival screen; stronger effect = higher value
[13] = viability rescue of complex I mutant cybrids, primary screen, cell-based, galactose medium, ATP luminescence (AID 1645843;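 active = z-score of at least 1.8 in each of two replicates, scored against plate mean and spread of sample wells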;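 note: positive z means more ATP and so rescue of galactose-driven cybrid death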); conditions: complex I mutant cybrid cells, 72 h, stronger effect = higher value
[14] = stronger effect = lower value, cell number ratio, induced over uninduced
[15] = measured here: relative caspase fold change +Dox/-Dox
[16] = measured here: total cells with miR-34 induction, stronger effect = lower value
[17] = measured here: total cells without miR-34 induction
[18] = MELAS cybrid survival, CellTiter-Glo 48 h, stronger effect = higher value
[19] = Rieske KO mouse fibroblast survival, CellTiter-Glo 72 h

SMILES: C=C(C)[C@@H]1C2C(=O)O[C@H]1[C@H]1OC(=O)[C@@]34OC3C[C@]2(O)[C@@]14C (some centres not stated)
- parasite load remaining [1]: 103% (inactive)
- viability [1]: 99.2%
- fold change [2, 14]: 0.887 (inactive)
- fold change [2, 15]: 0.911
- cell count [2, 16]: 8720
- cell count [2, 17]: 9830
- z-score [3, 18]: 0.399 (inactive)
- z-score [3, 19]: 0.218

SMILES: CN1[C@@H]2CC[C@H]1CC(OC1c3ccccc3CCc3ccccc31)C2 (some centres not stated)
- parasite load remaining [1]: 67% (inactive)
- viability [1]: 69.7%
- fold change [2, 14]: 0.913 (inactive)
- fold change [2, 15]: 0.451
- cell count [2, 16]: 8290
- cell count [2, 17]: 9070
- z-score [3, 18]: -1.44 (inactive)
- z-score [3, 19]: 0.907

SMILES: CNc1ccc2oc(C[C@@H]3OC4(CC[C@@H]3C)O[C@H](C(C)C(=O)c3ccc[nH]3)[C@H](C)C[C@H]4C)nc2c1C(=O)O (some centres not stated)
- EC50 [4]: 1000 nM (active)
- inhibition [5]: 86.4%
- score [6]: -0.79
- cytochrome c release ratio [7]: 0.48
- inhibition of aggregation [8]: 51.9%
- normalised LDH release [9]: 1.68
- glutamate uptake change [10]: -78%
- aggregation suppression score [11]: -0.166
- fold change ([2]; stronger effect = lower value): 1.33 (inactive)
- fold change [2, 15]: 0.886
- cell count [2, 16]: 885
- cell count [2, 17]: 666

SMILES: CN1CC[C@@]2(C)c3cc(O)ccc3N(C)[C@H]12
- parasite load remaining [1]: 82.4% (inactive)
- viability [1]: 73.5%
- fold change [2, 14]: 0.908 (inactive)
- fold change [2, 15]: 0.758
- cell count [2, 16]: 8570
- cell count [2, 17]: 9440
- z-score [3, 18]: 0.308 (inactive)
- z-score [3, 19]: 1.44

SMILES: CCC1(C)CC(=O)NC(=O)C1
- survival [12]: 3.92 (inactive)
- parasite load remaining [1]: 94.7% (inactive)
- viability [1]: 101%
- fold change ([2]; stronger effect = lower value): 0.856 (inactive) and 0.868 (inactive)
- fold change [2, 15]: 1.33 and 1.2
- cell count [2, 16]: 8070 and 7990
- cell count [2, 17]: 9420 and 9200
- z-score [3, 18]: -0.143 (inactive) and 0.0597 (inactive)
- z-score [3, 19]: -0.288 and -0.916

SMILES: COc1cccc([C@@]2(O)CCCCC2CN(C)C)c1 (some centres not stated)
- fold change ([2]; stronger effect = lower value): 0.881 (inactive)
- fold change [2, 15]: 1.09
- cell count [2, 16]: 9920
- cell count [2, 17]: 11300
- z-score [13]: 0.56 (inactive)

SMILES: C[C@]12CCC3C(CCC4=CC(=O)CC[C@@]43C)C1CCC2O (some centres not stated)
- fold change ([2]; stronger effect = lower value): 0.881 (inactive)
- fold change [2, 15]: 1.72
- cell count [2, 16]: 8500
- cell count [2, 17]: 9660
- z-score [13]: 0.515 (inactive)

SMILES: CCC1=C[C@@H]2CN3CCc4c([nH]c5ccccc45)[C@@](C(=O)OC)(C2)[C@@H]13
- parasite load remaining [1]: 9.8% (inactive)
- viability [1]: 47.4%
- fold change [2, 14]: 0.949 (inactive) and 0.823 (inactive)
- fold change [2, 15]: 1.22 and 0.88
- cell count [2, 16]: 8480 and 6230
- cell count [2, 17]: 8930 and 7580
- z-score [3, 18]: -0.196 (inactive) and 0.501 (inactive)
- z-score [3, 19]: -0.315 and -0.157

SMILES: CN[C@@H]1[C@@H](O)[C@@H](O[C@@H]2[C@@H](O)[C@H](O[C@H]3O[C@H]([C@@H](C)NC)CC[C@H]3N)[C@@H](N)C[C@H]2N)OC[C@]1(C)O (tested in a mixture with another compound)
- survival [12]: 18.8 (inactive)
- parasite load remaining [1]: 54.7% (inactive) and 51.8% (inactive)
- viability [1]: 60.6% and 91.5%
- fold change ([2]; stronger effect = lower value): 1.02 (inactive)
- fold change [2, 15]: 0.941
- cell count [2, 16]: 8090
- cell count [2, 17]: 7960
- z-score [3, 18]: -0.902 (inactive)
- z-score [3, 19]: -0.563

Source: PubChem BioAssay
